ADAM17 inh – inhibits human ADAM17. P78536. recombinant ADAM17, EDANS/DABCYL FRET peptide cleavage. inhibition, % at 6.95 µM. hit rate 0.83% among 370,000;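 active = inhibition above the mean of compounds lying between control limits plus 3 SD, set per campaign, cut at about 8.5% in these data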
Target sequence (P78536 215-824 limits assumed): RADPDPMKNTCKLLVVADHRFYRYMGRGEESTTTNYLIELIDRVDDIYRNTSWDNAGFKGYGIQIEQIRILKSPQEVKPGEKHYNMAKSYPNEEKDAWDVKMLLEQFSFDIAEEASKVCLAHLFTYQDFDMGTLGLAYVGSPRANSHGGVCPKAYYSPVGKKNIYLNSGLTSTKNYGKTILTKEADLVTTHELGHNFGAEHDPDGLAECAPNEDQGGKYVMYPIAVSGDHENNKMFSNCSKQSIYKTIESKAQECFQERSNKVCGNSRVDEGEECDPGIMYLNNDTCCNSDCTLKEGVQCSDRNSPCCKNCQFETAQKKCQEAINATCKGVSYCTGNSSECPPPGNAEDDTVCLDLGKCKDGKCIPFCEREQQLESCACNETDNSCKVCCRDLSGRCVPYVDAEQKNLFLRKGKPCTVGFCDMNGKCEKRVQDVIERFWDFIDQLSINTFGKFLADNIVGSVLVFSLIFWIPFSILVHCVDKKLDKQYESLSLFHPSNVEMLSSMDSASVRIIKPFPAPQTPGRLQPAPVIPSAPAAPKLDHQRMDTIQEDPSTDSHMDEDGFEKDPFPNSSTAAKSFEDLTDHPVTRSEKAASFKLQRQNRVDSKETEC
ADAM10 inh – inhibits human ADAM10; O14672; recombinant ADAM10, EDANS/DABCYL FRET peptide cleavage, 3 h; inhibition, % at 7 µM; hit rate 0.62% among 370,000; AID 720582;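 active = inhibition above a per-campaign cutoff equal to the mean of compounds falling between control-based bounds plus 3 SD, cut at about 20% in these data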
rRNA inh HTS – inhibitors of bacterial rRNA selective over humanized ribosomes | GFP signal change (wild-type ribosome), % (no concentration beside the values) | hit rate 1.6% among 350,000 | E. coli WT GFP vs humanized-ribosome RFP mutants, fluorescence, 24 h; active compounds read low; DMSO median 0, no signal -100;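 active = significant combined selectivity score with lowered wild-type GFP, culture density cut under 30%, mutant RFP and density less affected; inactive = any of these conditions unmet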
proKLK7 act – activates the human kallikrein-7 zymogen; activation, % at 7 µM; AID 652039; hit rate 0.9% among 370,000; purified proKLK7, EDANS-DABCYL substrate fluorescence; 100% is mature enzyme control, 0% vehicle; P49862;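 active = activation above the mean of all tested compounds plus 3 SD, computed per campaign excluding outliers beyond control limits, cut at about 13% in these data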
FGF22 binding – shifts melting point of recombinant human FGF22 | Q9HCT0 | recombinant FGF22 thermal shift, SYPRO orange fluorescence; percent of sucrose octasulfate shift, DMSO zero | activity (Tm shift, normalised), % at 9.99 µM | hit rate 1.5% among 340,000 | AID 651658;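 active = mean Tm shift, scaled 0 neutral to 100 positive control, at about 1.3% or above, every replicate too, limit read from the data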
ADAM10 confirm – human ADAM10 inhibition, confirmation; ADAM10 QFRET peptide cleavage, EDANS fluorescence; shares compounds with ADAM10 inh; inhibition, % at 6.95 µM; hit rate 1% among 2,100;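 active = inhibition above about 20% chosen separately for each screening run, limit read from the data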
ADAM17 ctr – counter-screen for ADAM10 exosite inhibitors: inhibitors of human ADAM17; hit rate 0.5% among 2,100; ADAM17 QFRET peptide cleavage, EDANS fluorescence; shares compounds with ADAM10 inh; inhibition, % at 6.95 µM;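 active = mean triplicate inhibition above the solvent-only control wells' mean plus 3 SD, cut at about 12% in these data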
ADAM10 ctr – ADAM10 inhibition, counter-screen for ADAM17 exosite hits; recombinant ADAM10, EDANS/DABCYL FRET peptide cleavage, 3 h; inhibition, % at 6.95 µM; hit rate 47% among 2,900; shares compounds with ADAM17 inh;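 active = mean inhibition over the triplicate runs exceeds the activity threshold set in the earlier primary screen, cut at about 20% in these data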
ADAM17 confirm – human ADAM17 inhibition, confirmation; hit rate 65% among 2,900; recombinant ADAM17, EDANS/DABCYL QFRET peptide cleavage; AID 743257; inhibition, % at 6.95 µM; shares compounds with ADAM17 inh;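 active = mean inhibition across replicates above the hit cutoff set in the primary screen, cut at about 8.5% in these data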
Hits are given with their value; 0 = inactive; - = not tested or not shown. Shown are actives, neighbours in structure and some others; about 3.8% of the full set was active somewhere.

SMILES	ADAM17 inh	ADAM10 inh	rRNA inh HTS	proKLK7 act	FGF22 binding	ADAM10 confirm	ADAM17 ctr	ADAM10 ctr	ADAM17 confirm
CC(=O)N(C)C[C@@H]1Oc2cc(C3=CCCCC3)ccc2S(=O)(=O)N([C@H](C)CO)C[C@H]1C	-	-	0	-	-	-	-	-	-
Cc1cc(C)c2c(=O)[nH]c(SCC(=O)Nc3ccccc3)nc2n1	0	0	-	0	-	-	-	-	-
CS(=O)(=O)N1C[C@@H]2N[C@H](C1)C2c1ccc(-c2ccc(F)cc2)cc1 (some centres undefined)	-	-	0	-	-	-	-	-	-
CC1(C)CC(=O)C(C2C3=C(CC(C)(C)CC3=O)Oc3ccc4ccccc4c32)C(=O)C1 (centres undefined)	0	0	0	0	0	-	-	-	-
COc1ccccc1CCn1cnc(-c2ccc(F)cc2)c1CC(C)C	0	0	0	0	0	-	-	-	-
CCCc1cn([C@H]2C[C@@H]3O[C@@H](CO)CC[C@@H]3O[C@@H]2CCc2ccc(-c3ccc(OC)cc3)cc2)nn1	-	-	-	-	0	-	-	-	-
CS(=O)(=O)Nc1ccc2c(c1)[C@H]1C[C@@H](CC(=O)NCC(F)(F)F)O[C@@H](CO)[C@H]1O2	-	-	0	-	0	-	-	-	-
CC(C)(C)OC(=O)[C@H](Cc1ccccc1)NC(=O)c1nc[nH]c1C(=O)NCC(=O)OCc1ccccc1	11	30	0	0	0	0	0	44	20
CCc1ccc(NC(=O)c2ccc(F)c(S(=O)(=O)NCC3COc4ccccc4O3)c2)cc1 (centres undefined)	13	29	-	0	-	0	0	43	19
COc1ccc(-c2ccc3c(c2)[C@H]2[C@H](CCN2C(=O)Cc2cccnc2)[C@@H](CO)N3C)cc1	-	-	0	-	0	-	-	-	-
COc1ccc(Cl)c(NC(=O)C/C(C)=N/NC(=O)CCc2ccccc2)c1	11	25	0	0	0	0	0	0	0
CCCN(C)C[C@H]1Oc2ncc(-c3cccc(C(=O)N(C)C)c3)cc2C(=O)N([C@H](C)CO)C[C@@H]1C	-	-	0	-	0	-	-	-	-
COCC(=O)Nc1ccc2c(c1)[C@@H]1C[C@H](CC(=O)NC3CCCCC3)O[C@@H](CO)[C@@H]1O2	-	-	0	-	0	-	-	-	-
Cc1cccc(C)c1OCC(O)Cn1c2ccccc2c2ccccc21 (centres undefined)	12	20	-	0	-	0	0	21	13
O=C(c1cccc(F)c1)N1C[C@@H]2[C@H](c3ccccc31)[C@@H](CO)N2C(=O)C1CC1	-	-	0	-	0	-	-	-	-
Cc1cc(O)c(-c2n[nH]c3c2C(c2cccc(O)c2)N(Cc2cccnc2)C3=O)cc1Cl (centres undefined)	9.6	22	-	0	-	0	0	0	0
CC(C)(C)c1ccc(/C=N/OCC(=O)NCc2ccc(F)cc2)cc1	13	28	0	0	0	0	0	22	11
CC(C)NCC(O)c1cc(O)cc(O)c1 (centres undefined)	0	0	-	0	0	-	-	-	-
Cc1cc(=O)oc2c3c(cc(OCC(=O)Nc4ccc(CCO)cc4)c12)OC(C)(C)CC3	0	0	0	0	0	-	-	-	-
COc1ccc2c(c1)c(CC(=O)Nc1ccc(C(C)=O)cc1)c(C)n2C(=O)c1ccc(Cl)cc1	11.9	23.7	-	0	0	0	0	29.7	17.6
CCOC(=O)c1cc(-c2ccccc2C)nn1CC1CC(c2ccc(OC)cc2)=NO1 (centres undefined)	10	21	0	0	0	0	0	0	10
O=C(CSc1nnc(COc2ccccc2)n1-c1ccc(Cl)cc1)Nc1ccccc1-c1ccccc1	13	28	-	0	-	0	0	0	14
CCCc1ccc(-c2cc(NC(=O)CSc3n[nH]c(N)n3)n(-c3ccccc3)n2)cc1	9.8	29	-	0	-	0	0	29	12
OCCN(Cc1ccccc1)CC(O)COc1ccc(-c2ccccc2)cc1 (centres undefined)	13.4	29.9	0	0	0	0	0	30.8	15.6
